High-throughput results: PubChem, National Center for Advancing Translational Sciences (NCATS)
Sampled rows, rich in hits. Any-hit rate of the full collection: about 19%.
TDP1 inh = qHTS Assay for Inhibitors of Tyrosyl-DNA Phosphodiesterase (TDP1); Tyrosyl-DNA phosphodiesterase 1 (Homo sapiens), Q9NUW8; recombinant TDP1, AlphaScreen DNA substrate cleavage; actives 0.28% (n = 350,000); Potency, µM (series often up to 130 µM), for the others: at the highest dose activity change, negative = inhibition, usual class: inhibitors; AID 485290, 2010; note: nearly all actives have a fitted effect of over 40% in size
Target sequence (Q9NUW8 whole entry, looked up): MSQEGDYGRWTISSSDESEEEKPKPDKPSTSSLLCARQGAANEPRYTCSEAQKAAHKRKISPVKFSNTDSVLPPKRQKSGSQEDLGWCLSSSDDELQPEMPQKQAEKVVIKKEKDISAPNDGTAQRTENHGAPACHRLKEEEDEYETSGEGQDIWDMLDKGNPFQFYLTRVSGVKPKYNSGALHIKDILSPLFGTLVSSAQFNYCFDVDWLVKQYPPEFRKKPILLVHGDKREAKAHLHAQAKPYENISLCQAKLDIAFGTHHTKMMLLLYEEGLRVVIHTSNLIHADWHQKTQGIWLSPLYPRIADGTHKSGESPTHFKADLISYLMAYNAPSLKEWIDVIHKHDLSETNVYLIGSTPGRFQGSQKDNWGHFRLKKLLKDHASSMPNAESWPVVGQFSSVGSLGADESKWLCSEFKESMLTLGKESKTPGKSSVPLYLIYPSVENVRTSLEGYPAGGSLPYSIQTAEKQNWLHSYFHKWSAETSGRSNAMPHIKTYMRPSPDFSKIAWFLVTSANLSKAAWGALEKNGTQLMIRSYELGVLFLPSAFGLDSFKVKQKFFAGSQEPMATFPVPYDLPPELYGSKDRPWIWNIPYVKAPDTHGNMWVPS
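Here, a 5' biotin and 3' phosphotyrosine-FITC DNA oligonucleotide reports Tdp1 activity: intact substrate bridges AlphaScreen beads, while cleavage leaves a 3' phosphate and drops signal. All incubations at room temperature.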
DT40 TDP1 CPT = qHTS for Inhibitors of human tyrosyl-DNA phosphodiesterase 1 (TDP1): qHTS in cells in presence of CPT. actives 12% (n = 420,000). chicken DT40 Tdp1-/-;hTDP1 cells + 20 nM CPT, ATP luminescence, 48 h. Potency, µM (highest dose often 46.2 µM), without a hit: at the highest dose activity change, negative = growth inhibition, actives largely listed as inhibitors. AID 686979, 2013; note: nearly all actives have a fitted effect of over 55% in size
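Chicken DT40 Tdp1-/- cells stably complemented with human TDP1 were seeded at 400 cells/well in medium containing 20 nM camptothecin, exposed to pin-transferred compounds, and grown at 37 °C for at least 48 hr. Viability was read as ATP luminescence.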
Gal4-VP16 FLuc = VP16 counterscreen qHTS for inhibitors of ROR gamma transcriptional activity; AID 2546, 2010; Drosophila S2 Gal4-VP16 UAS-luciferase, luminescence, 20 h; Potency, µM (top dose mostly 53.6 µM), inactives show at the top dose activity, negative = inhibition, hits mostly inhibitors; actives 3.5% (n = 310,000);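 note: Gal4-VP16 expression switched on by copper sulfate through the metallothionein promoter; nearly all actives have a fitted effect of over 50% in size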
DT40 TDP1 no CPT = qHTS for Inhibitors of human tyrosyl-DNA phosphodiesterase 1 (TDP1): qHTS in cells in absence of CPT; DT40 Tdp1-/- hTDP1 cells, no CPT, ATP luminescence, 48 h; actives 15% (n = 420,000); AID 686978, 2013; Potency, µM (top dose mostly 46.2 µM), for inactives: top-dose activity change, negative = growth inhibition, most hits filed as inhibitors; note: nearly all actives have a fitted effect of over 55% in size
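Cells were dispensed at 400 per well, compounds added by pin tool, plates incubated ≥48 hr at 37 °C, then CellTiter-Glo added for 30 min at room temperature before luminescence reading. Line: DT40 Tdp1-/- complemented with hTDP1; camptothecin omitted.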
RORg inh = qHTS for inhibitors of ROR gamma transcriptional activity; actives 5.4% (n = 310,000); Potency, µM (highest dose often 53.6 µM), for the others: at the highest dose activity change, negative = inhibition, usual class: inhibitors; AID 2551, 2010; Nuclear receptor ROR-gamma (Mus musculus), P51450; Drosophila S2 Gal4-RORgamma UAS-luciferase reporter, 20 h; note: nearly all actives have a fitted effect of over 60% in size
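Compounds are pin-transferred onto Drosophila Schneider cells expressing a copper-inducible Gal4–ROR gamma transactivation domain fusion. After 1 hr, copper sulfate is added to 700 uM final; luciferase is read 20 hr later.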
* = called active by the depositor; [ ] = dose if it differs, or a comment. Calls come from the whole dose curve; as a rule, active = well fitted curve in the direction sought with a large enough effect; inconclusive = small, poorly fitted or top-dose-only effect, or another doubt; inactive = no such curve, though single readings can be large; an effect the other way counts as inactive or inconclusive. % is set by controls: 0 for no effect and ±100 for the full control effect; potency is the fitted concentration of half-maximal effect.

How did CCOc1ccc(N2CC(O)(c3ccc(F)cc3)[N+]3=C2CCCC3)cc1 (stereo not given) do in these assays?
TDP1 inh: 1%; DT40 TDP1 CPT: -14%; Gal4-VP16 FLuc: 7%; DT40 TDP1 no CPT: 23µM*; RORg inh: 15%

How did O=C(c1cc([N+](=O)[O-])ccc1N1CCOCC1)N1CCN(c2ccc([N+](=O)[O-])cc2)CC1 do in these assays?
TDP1 inh: 0%; DT40 TDP1 CPT: 13µM*; DT40 TDP1 no CPT: 15µM*

Results for CCOc1cc2[nH]c(=O)n(Cc3ccc(C(=O)N4CCN(c5ccccc5)CC4)cc3)c(=O)c2cc1OCC ?
TDP1 inh: 2%; DT40 TDP1 CPT: 12µM*; DT40 TDP1 no CPT: 5.8µM*

Results for COc1ccccc1C(=O)Nc1c(C(=O)N2CCN(c3ccccc3F)CC2)oc2ccccc12 ?
TDP1 inh: -1%; DT40 TDP1 CPT: 16µM*; DT40 TDP1 no CPT: 16µM*

How did C=C1CCN([C@@H](CC(C)C)C(=O)NN2CCOCC2)S(=O)(=O)c2ccccc21 do in these assays?
DT40 TDP1 CPT: 3%; DT40 TDP1 no CPT: 17%

Results for O=C(Nc1ccccn1)c1ccc(C(=O)c2ccccc2)cc1 ?
TDP1 inh: -2%[0.505 µM]; DT40 TDP1 CPT: -8%; DT40 TDP1 no CPT: inconclusive

Results for CCc1nc(SCC(=O)Nc2ccc3c(c2)OCCO3)c2oc3ccccc3c2n1 ?
TDP1 inh: 3%; DT40 TDP1 CPT: inconclusive; Gal4-VP16 FLuc: -9%; DT40 TDP1 no CPT: 26µM*; RORg inh: -25%

Results for NNC(=O)c1cccc(COc2ccc(Br)cc2)c1 ?
TDP1 inh: 3%; DT40 TDP1 CPT: 21µM*; Gal4-VP16 FLuc: -97%; DT40 TDP1 no CPT: inconclusive; RORg inh: inconclusive

Results for Cc1ccc(S(=O)(=O)N2CCCOC2CNC(=O)C(=O)NCCc2c[nH]c3ccccc23)cc1 (stereo not given) ?
TDP1 inh: 7%; DT40 TDP1 CPT: 15µM*; Gal4-VP16 FLuc: -24%; DT40 TDP1 no CPT: 18µM*; RORg inh: inconclusive

Results for CCOc1ccc(/C=N/NC(=O)NC23CC4CC(CC(C4)C2)C3)cc1O ?
TDP1 inh: 5%[56.1 µM]; DT40 TDP1 CPT: inconclusive; Gal4-VP16 FLuc: -19%; DT40 TDP1 no CPT: inconclusive; RORg inh: inconclusive

What do the screens show for `COc1ccccc1NS(=O)(=O)c1cc(NC(=O)C(C)C)ccc1N1CCCCC1`?
TDP1 inh: 3%; DT40 TDP1 CPT: inconclusive; Gal4-VP16 FLuc: 4%; DT40 TDP1 no CPT: inconclusive; RORg inh: -25%

Results for Cc1ccc(Cl)cc1N1CCN(C(=O)CN2C(=O)c3cccc4cccc2c34)CC1 ?
TDP1 inh: -9%; DT40 TDP1 CPT: -16%; Gal4-VP16 FLuc: -19%; DT40 TDP1 no CPT: -19%; RORg inh: -8%

How did O=C(CN1C(=O)COc2ccccc21)N(Cc1ccccc1)Cc1ccccn1 do in these assays?
TDP1 inh: 6%; DT40 TDP1 CPT: -21%; Gal4-VP16 FLuc: 1%; DT40 TDP1 no CPT: -17%; RORg inh: -1%

How did COc1ccc(-c2cc(=O)n(CCC#N)[nH]2)cc1 do in these assays?
TDP1 inh: 5%; DT40 TDP1 CPT: inconclusive; Gal4-VP16 FLuc: -7%; DT40 TDP1 no CPT: 23µM*; RORg inh: -2%

Results for O=C(CCCCCn1c(=S)[nH]c2ccc(N3CCOCC3)cc2c1=O)NCc1ccccc1 ?
TDP1 inh: 3%; DT40 TDP1 CPT: 2%; Gal4-VP16 FLuc: inconclusive; DT40 TDP1 no CPT: inconclusive; RORg inh: -26%

How did Cc1cc(C)cc(N(CCC(=O)O)S(=O)(=O)c2ccc(Cl)cc2)c1 do in these assays?
TDP1 inh: 4%; DT40 TDP1 CPT: 4%; Gal4-VP16 FLuc: -10%; DT40 TDP1 no CPT: 10%; RORg inh: -3%

What do the screens show for `COCCCNC(=S)NNC(=S)Nc1ccc(F)cc1F`?
TDP1 inh: 4%; DT40 TDP1 CPT: -3%; Gal4-VP16 FLuc: -17%; DT40 TDP1 no CPT: -14%; RORg inh: 7.1µM*

What do the screens show for `CCOc1ccc(NC(=O)c2ccccc2SC)cc1`?
DT40 TDP1 CPT: inconclusive; Gal4-VP16 FLuc: -1%; DT40 TDP1 no CPT: inconclusive; RORg inh: 4%

How did CC(C)(C)c1ccc(C2CC2C(=O)N/N=C\c2cc3ccccc3nc2Cl)cc1 (stereo not given) do in these assays?
TDP1 inh: 5%; DT40 TDP1 CPT: inconclusive; Gal4-VP16 FLuc: -5%; DT40 TDP1 no CPT: 16µM*; RORg inh: -4%

What do the screens show for `CCc1ccccc1N(C(=O)c1snc(C(N)=O)c1N)C(C(=O)NCC1CCCO1)c1ccc(N(C)C)cc1` (stereo not given)?
TDP1 inh: 8%; DT40 TDP1 CPT: inconclusive; Gal4-VP16 FLuc: -6%; DT40 TDP1 no CPT: inconclusive; RORg inh: 0%

What do the screens show for `COc1ccc(CNC(=O)C2CCCN(S(=O)(=O)c3ccc(F)cc3)C2)cc1` (stereo not given)?
TDP1 inh: 2%; DT40 TDP1 CPT: inconclusive; Gal4-VP16 FLuc: 0%; DT40 TDP1 no CPT: inconclusive; RORg inh: 0%

Results for O=C(CSc1ccccn1)N/N=C/C=C/c1ccccc1 ?
TDP1 inh: 3%; DT40 TDP1 CPT: -11%; Gal4-VP16 FLuc: 16µM*; DT40 TDP1 no CPT: -21%; RORg inh: inconclusive

How did CCC(C)Nc1nc(-c2ccccn2)nc2ccccc12 (stereo not given) do in these assays?
DT40 TDP1 CPT: 4.1µM*; Gal4-VP16 FLuc: 3.5µM*; DT40 TDP1 no CPT: 3.7µM*; RORg inh: 0.71µM*

Results for CC1(C(=O)Nc2ccc3c(c2)OCO3)Cc2c(-c3ccc4c(c3)OCO4)ccnc2O1 (stereo not given) ?
DT40 TDP1 CPT: 1.8µM*; DT40 TDP1 no CPT: 2.3µM*

How did COc1cc2ncnc(N3CCN(C(=O)Nc4ccc(Oc5ccccc5)cc4)CC3)c2cc1OC do in these assays?
DT40 TDP1 CPT: 11µM*; DT40 TDP1 no CPT: 11µM*

Results for Cc1ccc(S(=O)(=O)N(C)c2nonc2C)cc1 ?
TDP1 inh: -2%; DT40 TDP1 CPT: 14%; Gal4-VP16 FLuc: -11%; DT40 TDP1 no CPT: 2%; RORg inh: 13%

How did O=C(Nc1ccc(Cl)cc1)Nc1nnc(CSCc2ccc(Cl)cc2)s1 do in these assays?
TDP1 inh: 3%; DT40 TDP1 CPT: 2.6µM*; Gal4-VP16 FLuc: -8%; DT40 TDP1 no CPT: 4.1µM*; RORg inh: 41%

Results for CN(/C=C/C(=O)C(F)(F)C(F)(F)F)Cc1ccccc1 ?
TDP1 inh: 5%; DT40 TDP1 CPT: 0%; Gal4-VP16 FLuc: 5%; DT40 TDP1 no CPT: 22%; RORg inh: 8%

What do the screens show for `CN(C)c1cc2c(c(N(C)C)c1)C(=O)c1ccccc1C2=O`?
TDP1 inh: -9%; DT40 TDP1 CPT: inconclusive; Gal4-VP16 FLuc: inconclusive; DT40 TDP1 no CPT: inconclusive; RORg inh: -41%
